In this assay the test system is primary human hepatic stellate cells (donor 1). The assay can be described thus: scaled lipid accumulation score (0 = DMSO-like, 1 = nortriptyline-like); higher = stronger HSC inactivation (lipid re-accumulation), active = hit call of the paper. The following applies: 48 h.
[1] abbreviates: library stock concentration: 3.33 mM.
Where [2] appears, read: library stock concentration: 10 mM.
Where [3] appears, read: library stock concentration: 1 mM.
Where [4] appears, read: library stock concentration: 80 uM.
Setting [5] is: library stock concentration: 400 uM.
Where [6] appears, read: library stock concentration: 2 mM.

Molecules are shown by their SMILES. Counter-ions that a name gives are not always drawn. The whole screen tested about 5,800 compounds, of which about 620 (11%) showed activity. This is one part of a sample in which actives are shown more often than they occur. Unmarked numbers belong to inactive results.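 How the source made its calls: active = score above a cut-off or among the top three wells of a plate; in these data no inactive exceeds 0.85.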 Where only a bound is given, the exact number is not on record here.

As for `COc1cc(OC)c(C=C2C(=O)Nc3ccccc32)c(OC)c1`, the “scaled lipid accumulation score” value is not above 0 under setting [1] and not above 0 under setting [2].

As for `CN(C)S(=O)(=O)c1ccc2c(c1)/C(=C/c1cc3c([nH]1)CCCC3)C(=O)N2` [listing 1 of 3 here], under setting [1], the “scaled lipid accumulation score” value is 0.613.

As for `CN(C)S(=O)(=O)c1ccc2c(c1)/C(=C/c1cc3c([nH]1)CCCC3)C(=O)N2` [listing 2 of 3 here], under setting [3], the “scaled lipid accumulation score” value is 0.413 (active).

Consider `O=C1Nc2ccccc2/C1=C\c1c(Cl)[nH]c2ccccc12`, for which the “scaled lipid accumulation score” value is not above -0.001 under setting [4], not above -0.001 under setting [5], not above -0.001 under setting [6] and 0.116 under setting [2].

For `O=C1Nc2ccc(Br)cc2/C1=C/c1cc2c([nH]1)CCCC2` [VEGF Receptor 2 Kinase Inhibitor II], the “scaled lipid accumulation score” value under setting [1] is 0.454.

On to `CN(C)S(=O)(=O)c1ccc2c(c1)/C(=C/c1cc3c([nH]1)CCCC3)C(=O)N2` [listing 3 of 3 here], for which the “scaled lipid accumulation score” value under setting [2] is 0.958 (active).

Turning to `CCCCC[C@H](O)CC[C@@H]1[C@@H](CCCCCCC(=O)O)[C@@H](O)C[C@H]1O` [13,14-dihydro Prostaglandin F1.alpha.], under setting [3], the “scaled lipid accumulation score” value is not above 0.

On to `NCc1c[nH]c(=S)n1C1CCc2c(F)cc(F)cc2C1` [(R)-Nepicastat HCl], for which the “scaled lipid accumulation score” value under setting [1] is not above 0 and the “scaled lipid accumulation score” value under setting [2] is 0.361.

With `CC(=NNC(=S)N1CCC1)c1ccccn1`, the “scaled lipid accumulation score” value under setting [1] is 0.164 and the “scaled lipid accumulation score” value under setting [2] was 0.375.

As to `CCCCC1(C2CCCC2)Cc2cc(OCC(=O)O)c(Cl)c(Cl)c2C1=O` (stereo in doubt) [R(+)-Butylindazone], the “scaled lipid accumulation score” value under setting [2] was 0.139.

`CN(CC(=O)N(Cc1ccc(C2CCCCC2)cc1)c1ccc(C(=O)O)cc1)S(=O)(=O)c1c(F)c(F)c(F)c(F)c1F`: the “scaled lipid accumulation score” value was not above -0.009 under setting [1] and 0.483 under setting [2].

Take `CCCCC[C@H](O)/C=C/[C@@H]1[C@@H](C/C=C\CCCC(=O)N(C)C)[C@@H](O)C[C@H]1O` [Prostaglandin F2.alpha. dimethyl amide]: the “scaled lipid accumulation score” value under setting [3] was not above 0.

With `CC(C)N(CCC(=O)c1ccc2ccccc2c1)Cc1ccccc1`, the “scaled lipid accumulation score” value by setting is: under setting [1], 0.613; under setting [2], 0.619.

Regarding `CC(C)NCC(O)c1ccc2ccccc2c1` (stereo unspecified) [Pronetalol hydrochloride], the “scaled lipid accumulation score” value under setting [2] is 0.107.

In the case of `CC(C)N(CCC(=O)c1ccc2ccccc2c1)Cc1ccccc1.Cl` [listing 1 of 2 here], the “scaled lipid accumulation score” value under setting [2] is 1.1 (active).

Consider `CC(COc1ccccc1)N(CCCl)Cc1ccccc1` (stereo unspecified) [Phenoxybenzamine], for which, under “library stock concentration: 16.5 mM”, the “scaled lipid accumulation score” value is not above -0.012.

Consider `CC(C)NCC(O)c1ccc2ccccc2c1` (stereo unspecified) [Pronethalol HCl], for which the “scaled lipid accumulation score” value (library stock concentration: 8.7 mM) is 0.224.

In the case of `CC(COc1ccccc1)N(CCCl)Cc1ccccc1` (stereo unspecified) [Phenoxybenzamine HCl], the “scaled lipid accumulation score” value was not above 0 under setting [1], 0.025 (library stock concentration: 6.6 mM) and not above 0 under setting [2].

On to `CC(COc1ccccc1)N(CCCl)Cc1ccccc1` (stereo unspecified) [Phenoxybenzamine hydrochloride], for which the “scaled lipid accumulation score” value was 0.065. Further, the “scaled lipid accumulation score” value (library stock concentration: 5.9 mM) was not above 0.

As to `C=CC(=O)c1ccc2ccccc2c1`, the “scaled lipid accumulation score” value under setting [2] was 0.015.

`CC(C)N(CCC(=O)c1ccc2ccccc2c1)Cc1ccccc1.Cl` [listing 2 of 2 here]: the “scaled lipid accumulation score” value under setting [2] was 0.966 (active).

In the case of `CC(COc1ccccc1)N(CCCl)Cc1ccccc1` (stereo unspecified) [Dibenzyline], under setting [2], the “scaled lipid accumulation score” value is 0.174.

Regarding `CC(C)NCC(O)c1ccc2ccccc2c1` (stereo unspecified) [Pronethalol hydrochloride], the “scaled lipid accumulation score” value was 0.369. Also, the “scaled lipid accumulation score” value under setting [2] was 0.221.

Turning to `CCCCCCCCCCCCCCCCOC[C@H](COP(=O)([O-])OCCCCCC[N+](C)(C)C)OC(C)=O` [Hexanolamino PAF C-16], the “scaled lipid accumulation score” value under setting [3] was not above 0.

As to `Cc1ccc(-n2[nH]c(C)c(N=Nc3cccc(-c4cccc(C(=O)O)c4)c3O)c2=O)cc1C` [Eltrombopag], the “scaled lipid accumulation score” value was 0.081 under setting [1] and 0.077 under setting [2].

As for `COc1cccc2cc(-c3nc([C@H]4CC[C@H](C(=O)O)CC4)n4ncnc(N)c34)[nH]c12`, the “scaled lipid accumulation score” value reads like this: under setting [4], not above 0; under setting [5], 0.061; under setting [6], not above 0; under setting [1], 0.043; under setting [2], not above 0.

Turning to `C[C@H]1C[C@@H]2[C@H]([C@@H](O)C[C@@]3(C)[C@H]2CC[C@]3(O)C(=O)COC(=O)CCC(=O)O)[C@@]2(C)C=CC(=O)C=C12` [Methylprednisolone sodium succinate], the “scaled lipid accumulation score” value (library stock concentration: 4 mM) is 0.015.

Turning to `N#CSc1cc(SC#N)c(N)nc1N`, the “scaled lipid accumulation score” value was 0.46 under setting [1] and 0.53 under setting [2].

Turning to `NC(Cn1ccc(=O)c(O)c1)C(=O)O` (stereo unspecified) [Mimosine], the “scaled lipid accumulation score” value was not above 0. Further, under setting [2], the “scaled lipid accumulation score” value was not above 0.

Turning to `CCCCC[C@H](O)/C=C/[C@H]1CC[C@H](O)[C@@H]1CCCCCCC(=O)O` [11-deoxy Prostaglandin F1.alpha.], under setting [3], the “scaled lipid accumulation score” value is not above 0.

Consider `CCCCC(C)(C)[C@H](O)/C=C/[C@H]1CCC(=O)[C@@H]1C/C=C\CCCC(=O)O` [11-deoxy-16,16-dimethyl Prostaglandin E2], for which the “scaled lipid accumulation score” value under setting [3] is 0.098.

In the case of `CN1CCN(CCCN2c3ccccc3Sc3ccc(S(=O)(=O)N(C)C)cc32)CC1` [Thioproperazine dimesylate], the “scaled lipid accumulation score” value is 0.733.

For the molecule `CN1CCN(CC/C=C2\c3ccccc3Sc3ccc(S(=O)(=O)N(C)C)cc32)CC1` [Thiothixene], the “scaled lipid accumulation score” value (library stock concentration: 4.5 mM) was 0.856 (active).

Consider `CN1CCN(CC/C=C2/c3ccccc3Sc3ccc(S(=O)(=O)N(C)C)cc32)CC1` [Thiothixene], for which the “scaled lipid accumulation score” value under setting [2] is 0.435.

Consider `CN1CCN(CC/C=C2/c3ccccc3Sc3ccc(S(=O)(=O)N(C)C)cc32)CC1`, for which, under setting [2], the “scaled lipid accumulation score” value was 0.722.

As to `Cl.OCCN1CCN(CC/C=C2/c3ccccc3Sc3ccc(Cl)cc32)CC1` [Zuclopenthixol hydrochloride], the “scaled lipid accumulation score” value was 0.995 (active).

Take `Cl.Cl.OCCN1CCN(CC/C=C2/c3ccccc3Sc3ccc(C(F)(F)F)cc32)CC1` [cis-(Z)-Flupenthixol dihydrochloride]: the “scaled lipid accumulation score” value under setting [2] was 1.01 (active).

Values taken from the supplement of paper PMC9135407.
